Results from PubChem BioAssay (NCATS).
“And” between values parts separate entries of the source, which are not always exact repeats. Equal values may be shown once. Inconclusive results are not listed. Where a call stands in place of a potency, no number is given. The source holds several records for some structures; these can differ, active in one and inactive in another. The source made the active and inactive calls. Calls follow the shape of the dose curve; as a rule, active = well fitted curve in the direction sought with a large enough effect; inconclusive = small, poorly fitted or top-dose-only effect, or another doubt; inactive = no such curve, though single readings can be large; an effect the other way counts as inactive or inconclusive.

Assay: qHTS assay to identify small molecule inhibitors of chordoma cells - UCH-2 (AID 1259356)
Conditions: UCH-2 chordoma viability, CellTiter-Glo ATP luminescence, 48 h; series mostly up to 46.1 µM
In the case of `FC(F)(F)c1cccc(C2=CCN(CCc3ccc4ccccc4c3)CC2)c1`, the Potency is reported as “inactive”. For `Oc1ccc(Cl)cc1Cc1ccccc1`, the Potency was “inactive”. In the case of `NCC(CC(=O)O)c1ccc(Cl)cc1` (stereo not given), the Potency is reported as “inactive”. With `CC(=O)Nc1cc([As](=O)(O)O)ccc1O` the Potency was “inactive”. With `CCN(CC)CCOC(=O)C(O)(c1ccccc1)c1ccccc1` the Potency was “inactive”. In the case of `CC[N+]1(C)CCCC(OC(=O)C(O)(c2ccccc2)c2ccccc2)C1` (stereo not given), the Potency is reported as “inactive”. In the case of `Clc1ccc(CCC(Cn2ccnc2)Sc2c(Cl)cccc2Cl)cc1` (stereo not given), the Potency is reported as “inactive”. In the case of `NCCc1cc(O)c(O)cc1O`, the Potency is reported as “inactive”. In the case of `Cc1ccc(-c2nc3ccc(C)cn3c2CC(=O)N(C)C)cc1`, the Potency is reported as “inactive”. For `CCC(COC(=O)c1cc(OC)c(OC)c(OC)c1)(c1ccccc1)N(C)C` (stereo not given), the Potency was “inactive”. For `N[C@@H](Cc1ccc(Oc2cc(I)c(O)c(I)c2)c(I)c1)C(=O)O`, the Potency was “inactive”. In the case of `CCC(C(N)=O)N1CCCC1=O` (stereo not given), the Potency is reported as “inactive”. In the case of `Clc1cccc(N2CCNCC2)c1`, the Potency is reported as “inactive”. In the case of `C=C1C[C@@H]2[C@H](CC[C@]3(C)C(=O)CC[C@@H]23)[C@@]2(C)C=CC(=O)C=C12`, the Potency is reported as “inactive”. For `NCC(O)c1ccc(O)cc1` (stereo not given), the Potency was “inactive”. With `Oc1ccccc1-c1ccccc1` the Potency was “inactive”. In the case of `CC(C)(N)Cc1ccc(Cl)cc1`, the Potency is reported as “inactive”. In the case of `CC(C)(C)NCC(O)c1cc(Cl)c(N)c(Cl)c1` (stereo not given), the Potency is reported as “inactive”. For `Clc1ccc(COC(Cn2ccnc2)c2ccc(Cl)cc2Cl)cc1` (stereo not given), the Potency was “inactive”. For `O=C(O)c1ccc2[nH]cc(CCCCN3CC=C(c4ccccc4)CC3)c2c1`, the Potency was “inactive”. For `Cc1ccc(S(=O)(=O)N[C@@H](CCCCN)C(=O)CCl)cc1`, the Potency was “inactive”. With `CC(=O)[C@H]1CC[C@H]2[C@@H]3CC[C@H]4C[C@](C)(O)CC[C@]4(C)[C@H]3CC[C@]12C` the Potency was “inactive”. For `C=C1CC[C@@]2(O)[C@H]3Cc4ccc(O)c5c4[C@@]2(CCN3CC2CC2)[C@H]1O5`, the Potency was “inactive”. For `CCOC(=O)C1(c2ccccc2)CCN(CCC(C#N)(c2ccccc2)c2ccccc2)CC1`, the Potency was “inactive”. With `O=[N+]([O-])c1cc([As](=O)(O)O)ccc1O` the Potency was “inactive”. With `C#CCOC(C(=O)OCCN(C)C)(c1ccccc1)c1ccccc1` the Potency was “inactive”. For `Oc1cc(Cl)ccc1Oc1ccc(Cl)cc1Cl`, the Potency was “inactive”. In the case of `CN1C(=S)CN=C(c2ccccc2)c2cc(Cl)ccc21`, the Potency is reported as “inactive”. In the case of `CCCN1CCC[C@@H]2Cc3nc(N)ncc3C[C@H]21`, the Potency is reported as “inactive”. In the case of `c1ccc(C2CC2)c(OCC2=NCCN2)c1`, the Potency is reported as “inactive”. With `Cc1cccc(C)c1NC1=NCCCS1` the Potency was “inactive”. In the case of `CC1NCCOC1c1ccccc1` (stereo not given), the Potency is reported as “inactive”. In the case of `CC[N+](CC)(CC)CC`, the Potency is reported as “inactive”. For `Cc1ccc2c(c1)C1CN(C)CCC1N2` (stereo not given), the Potency was “inactive”. For `CCN(C(C)=O)c1cccc(-c2ccnc3c(C#N)cnn23)c1`, the Potency was “inactive”.

Assay: P-glycoprotein substrates identified in KB-8-5-11 adenocarcinoma cell line, qHTS therapeutic library screen (AID 1346987); also: nearly all actives have a fitted effect of over 65% in size; also: potency is read from the fitted curve at half-maximal effect
Conditions: KB-8-5-11 (P-gp overexpressing) viability, CellTiter-Glo, 72 h; series mostly up to 44.5 µM
Outline: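 Compounds are pinned in dose-response onto KB-8-5-11 cells (500 cells/well, colchicine-free medium) and left 72 h at 37 degree C. CellTiter-Glo luminescence then yields AC50 values.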
With `FC(F)(F)c1cccc(C2=CCN(CCc3ccc4ccccc4c3)CC2)c1` the Potency was “inactive”. For `Oc1ccc(Cl)cc1Cc1ccccc1`, the Potency was “inactive”. With `NCC(CC(=O)O)c1ccc(Cl)cc1` (stereo not given) the Potency was “inactive”. For `CC(=O)Nc1cc([As](=O)(O)O)ccc1O`, the Potency was “inactive”. For `CCN(CC)CCOC(=O)C(O)(c1ccccc1)c1ccccc1`, the Potency was “inactive”. With `CC[N+]1(C)CCCC(OC(=O)C(O)(c2ccccc2)c2ccccc2)C1` (stereo not given) the Potency was “inactive”. For `NCCc1cc(O)c(O)cc1O`, the Potency was “inactive”. For `N[C@@H](Cc1ccc(Oc2cc(I)c(O)c(I)c2)c(I)c1)C(=O)O`, the Potency was “inactive”. For `CCC(C(N)=O)N1CCCC1=O` (stereo not given), the Potency was “inactive”. In the case of `Clc1cccc(N2CCNCC2)c1`, the Potency is reported as “inactive”. For `NCC(O)c1ccc(O)cc1` (stereo not given), the Potency was “inactive”. With `Oc1ccccc1-c1ccccc1` the Potency was “inactive”. For `CC(C)(N)Cc1ccc(Cl)cc1`, the Potency was “inactive”. In the case of `CC(C)(C)NCC(O)c1cc(Cl)c(N)c(Cl)c1` (stereo not given), the Potency is reported as “inactive”. For `O=C(O)c1ccc2[nH]cc(CCCCN3CC=C(c4ccccc4)CC3)c2c1`, the Potency was “inactive”. For `Cc1ccc(S(=O)(=O)N[C@@H](CCCCN)C(=O)CCl)cc1`, the Potency was “inactive”. In the case of `CC(=O)[C@H]1CC[C@H]2[C@@H]3CC[C@H]4C[C@](C)(O)CC[C@]4(C)[C@H]3CC[C@]12C`, the Potency is reported as “inactive”. For `C=C1CC[C@@]2(O)[C@H]3Cc4ccc(O)c5c4[C@@]2(CCN3CC2CC2)[C@H]1O5`, the Potency was “inactive”. For `CCOC(=O)C1(c2ccccc2)CCN(CCC(C#N)(c2ccccc2)c2ccccc2)CC1`, the Potency was 9.2 µM (active) and 15.8 µM (active). With `O=[N+]([O-])c1cc([As](=O)(O)O)ccc1O` the Potency was “inactive”. In the case of `C#CCOC(C(=O)OCCN(C)C)(c1ccccc1)c1ccccc1`, the Potency is reported as “inactive”. In the case of `Oc1cc(Cl)ccc1Oc1ccc(Cl)cc1Cl`, the Potency is reported as “inactive and 31.6 µM (active)”. In the case of `CCCN1CCC[C@@H]2Cc3nc(N)ncc3C[C@H]21`, the Potency is reported as “inactive”. For `c1ccc(C2CC2)c(OCC2=NCCN2)c1`, the Potency was “inactive”. With `Cc1cccc(C)c1NC1=NCCCS1` the Potency was “inactive”. For `CC1NCCOC1c1ccccc1` (stereo not given), the Potency was “inactive”. With `CC[N+](CC)(CC)CC` the Potency was “inactive”. With `Cc1ccc2c(c1)C1CN(C)CCC1N2` (stereo not given) the Potency was “inactive”. In the case of `Cc1cc(SCc2sc(-c3ccc(C(F)(F)F)c(F)c3)nc2C)ccc1OCC(=O)O`, the Potency is reported as “inactive”. For `CCN(C(C)=O)c1cccc(-c2ccnc3c(C#N)cnn23)c1`, the Potency was “inactive”.
